# Most compounds without a hit are left out; they make up all but 0.37% or so of the library.
# PTAP TSG101 blk = blocks PTAP/TSG101 interaction to inhibit HIV-1 budding; Fluorescence polarization, FITC-PTAP peptide / Tsg101 binding; Potency, µM (top dose mostly 115 µM), for the others: at the highest dose activity change, negative = inhibition, usual class: inhibitors; 340,000 tested, under 10 active; AID 493005; active = well fitted inhibition curve with a large enough effect in the main read-out, with a control signal flat, not every such curve was filed as active; inconclusive = small, poorly fitted or top-dose-only effect, or effect the other way, or a change in a side signal; inactive = no such curve, though single readings can be large or run the other way; note: potency is the fitted concentration of half-maximal effect; % of control where 0% means no effect
#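 Fluorescence anisotropy tracks displacement of a FITC-tagged PTAP peptide (50 nM) from the Tsg101 binding domain (10 uM), following a 20 min room-temperature incubation at pH 7.5.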
# ASM inhibitor = inhibitors of human secretory acid sphingomyelinase; P17405; placental ASM, HMU-PC fluorogenic substrate, 60 min; Potency, µM (highest dose often 57.5 µM), inactives show at the top dose activity change, negative = inhibition, usual class: inhibitors; hit rate 0.006% among 340,000; note: potency is the fitted concentration of half-maximal effect
# Target sequence (P17405 47-631 limits assumed): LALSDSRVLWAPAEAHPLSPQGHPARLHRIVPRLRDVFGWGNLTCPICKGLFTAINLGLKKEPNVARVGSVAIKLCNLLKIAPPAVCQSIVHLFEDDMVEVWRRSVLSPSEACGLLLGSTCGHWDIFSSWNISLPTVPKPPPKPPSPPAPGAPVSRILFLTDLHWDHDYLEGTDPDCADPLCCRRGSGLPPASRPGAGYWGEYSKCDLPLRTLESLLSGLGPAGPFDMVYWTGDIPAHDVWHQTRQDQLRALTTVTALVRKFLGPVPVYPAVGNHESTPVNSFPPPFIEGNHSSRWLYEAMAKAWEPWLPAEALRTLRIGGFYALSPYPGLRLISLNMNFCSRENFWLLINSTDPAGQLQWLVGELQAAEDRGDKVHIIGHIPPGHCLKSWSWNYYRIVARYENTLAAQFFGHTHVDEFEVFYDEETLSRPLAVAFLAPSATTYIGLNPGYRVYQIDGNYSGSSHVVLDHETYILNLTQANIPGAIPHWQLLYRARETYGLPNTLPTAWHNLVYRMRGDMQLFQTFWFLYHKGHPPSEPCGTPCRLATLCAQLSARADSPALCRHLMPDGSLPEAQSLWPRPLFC
#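 HMU-PC0 cleavage (9 uM final) by human placental ASM, 60 min at 37 °C following 10 min compound exposure at RT; stopped at pH 10, fluorescence Ex 386/Em 447 nm.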
# TRPV1 agonist = activates the human vanilloid receptor TRPV1; activation, % at 8.33 µM; TRPV1-expressing cells, Fluo-8 calcium influx, agonist mode; hit rate 0.19% among 320,000; in the data active = activation above about 80%; inconclusive = between about 30% and that limit; note: 0% is about no effect
#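 TRPV1-expressing cells were cultured overnight at 35.5C and loaded with Fluo-8 calcium dye for 40 to 90 min at room temperature. After a 10 s baseline, compound was added and calcium influx was read kinetically for 3 min (ex 480/em 520 nm).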
# AT treatment = candidate therapy for ataxia-telangiectasia. F2112 A-T fibroblasts, KAP-1 phosphorylation AlphaLISA; neocarzinostatin DNA damage 30 min before lysis. hit rate 0.19% among 320,000. Potency, µM (series often up to 57.5 µM), without a hit: at the highest dose activation, most hits filed as activators; note: potency is the fitted concentration of half-maximal effect; % of control where 0% means no effect; nearly all actives have a fitted effect of over 45% in size
#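 hTERT-immortalized A-T patient fibroblasts (F2112), 500 cells/well in OPTI-MEM, 1% FBS, got compounds for 60 min, then NCS for 30 min at 37C. Lysates were then assayed for phospho-KAP-1 by AlphaLISA (anti-pKAP1 donor, anti-KAP1 acceptor beads), 6 hr at 25C.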
# TRPV1 PAM = enhances activation of the human vanilloid receptor TRPV1 | Q8NER1 | TRPV1-expressing cells, Fluo-8 calcium influx, capsaicin EC20 potentiation | potentiation, % at 8.33 µM | hit rate 0.02% among 320,000 | AID 540277; in the data active = potentiation above about 80%; inconclusive = between about 30% and that limit; note: 0% is about no effect
#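 Cells expressing TRPV1 were dye-loaded with Fluo-8 and read kinetically: 10 s baseline, 3 min after compound (agonist portion), then 2 min after EC20 capsaicin (allosteric enhancer portion). Calcium-bound dye fluorescence at 480/520 nm.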
# Starred values were filed as active, the others as inactive; i = inactive; ? = inconclusive; . = not tested or not shown; [ ] = remark or other dose. Unless noted, calls come from the whole dose curve; as a rule, active = well fitted curve in the direction sought with a large enough effect; inconclusive = small, poorly fitted or top-dose-only effect, or another doubt; inactive = no such curve, though single readings can be large; an effect the other way counts as inactive or inconclusive.
SMILES,PTAP TSG101 blk,ASM inhibitor,TRPV1 agonist,AT treatment,TRPV1 PAM
CCc1nnc(NC(=O)C(CC)c2ccccc2)s1 (stereo not drawn),-3%,5%,1,-2%,-1
CCN(CC)S(=O)(=O)c1ccc(N2CCOCC2)c(NCC(=O)Nc2ccc(F)cc2)c1,-2%,-1%,?,14%,-12
CCn1nc(NC(=O)CC(C)C)c2cc3ccc(C)cc3nc21,1%,187%,0,20µM*,?
O=C(Nc1ccc(Cl)cc1)Nc1cccc2nsnc12,-9%,30%,87*,-3%,-10
Clc1ccc(C(c2ccccc2Cl)C(Cl)Cl)cc1 (stereo not drawn),1%,-12%,-1,28µM*,-6
O=[N+]([O-])c1ccc(/C=C/C2=NN(c3ccccc3)C(c3ccco3)C2)o1 (stereo not drawn),0%,-8%,14,-9%,?
CCOC(=O)[C@H]1[C@H]2COc3ccc(OC)cc3[C@@H]2N2C(=O)c3cc(F)c(F)cc3NC(=O)[C@@]12C,-3%,-4%,92*,26%,?
CN(CCc1ccccc1)C(=O)c1ccc(NC(=O)Cc2cccc(NC(=O)C3CCN(C(=O)CCc4ccccc4)CC3)c2)cc1,-3%,-5%,.,.,.
CC1CCc2c(sc(/N=C/c3ccco3)c2C(N)=O)C1 (stereo not drawn),-4%,5%,4,16µM*,5
CCCCn1c(C)cc2c(c1=O)C1O[C@](c3ccsc3)(Cc3ccccc31)O2,.,.,i,-1%[11.5 µM],i
Cc1ccccc1C(=O)Nc1nnc(CC(=O)N/N=C/c2cn(Cc3ccccc3)c3ccccc23)s1,1%,-2%,-5,1%,6
COc1ccc(C2CC(c3cccs3)=NN2c2ccc(C=O)cc2)cc1 (stereo not drawn),?,i,16,25µM*,17
O=C(Nc1ccc(-c2nc3cccnc3s2)cc1)c1cccnc1Cl,-5%,24%,4,14µM*,4
Oc1cccc(NC(=S)N=Nc2c(O)[nH]c3ccccc23)c1,2%,-12%,-3,1.3µM*,5
Cc1ccc(C(=O)NCCc2ccccc2)cc1,-2%,-2%,84*,1%,-12
COc1ccc([C@]23Cc4cc(OC)c(OC)cc4C(O2)c2c(cc(C)oc2=O)O3)cc1,.,.,i,17%[11.5 µM],i
CCCCc1ccc(NC(=O)Nc2cccnc2)cc1,2%,-2%,85*,-2%,6
Cc1cc(C)c2oc(C(=O)NCc3ccccc3)cc(=O)c2c1,-1%,0%,10,3%,-2
Cc1cc(-c2nn(-c3ccccc3F)cc2CN2CCN(c3ccncc3)CC2)c(C)s1,-2%,-1%,0,1%,0
Cc1ccc(OCCNC(=O)Cc2ccc(F)cc2)cc1,-4%,3%,84*,0%,-13
Cc1ccc(C(=O)NCCc2ccncc2)cc1,-5%,8%,10,-1%,-8
CC(=O)N1N=C(c2ccc(Cl)cc2)CC1c1ccco1 (stereo not drawn),-10%,-1%,3,-5%,0
O=C(COc1ccc(Cl)cc1)NCCS(=O)(=O)N1CCN(c2ccccc2F)CC1,-3%,-2%,8,11%,-20
COc1ccc(OC)c(NS(=O)(=O)c2ccc(Br)s2)c1,.,.,1,0%,?
CCCCn1c(C)cc2c(c1=O)[C@H]1O[C@](CCCC)(Cc3c1ccc1ccccc31)O2,.,.,i,-6%[11.5 µM],i
SMILES,PTAP TSG101 blk,ASM inhibitor,TRPV1 agonist,AT treatment,TRPV1 PAM
CC1CCN(C(=O)CSc2nc3ccccc3c(=O)n2Cc2ccc3c(c2)OCO3)CC1,-2%,-1%,82*,2%,-3
CCOC(=O)/C(=N\Nc1ccc(Br)cc1)N1CC(C)OC(C)C1 (stereo not drawn),-1%,-6%,0,25µM*,-17
COc1ccc2nc(C)cc(Nc3ccc(C(=O)O)cc3)c2c1,0%,1%,-5,10µM*,-4
CC(=O)c1ccc(Nc2ncnc3c2oc2ccccc23)cc1,-9%,0%,88*,0%,-11
Cc1cccn2c(=O)c3cc(C(=O)NCC4CCCO4)c(=N)n(CC4CCCO4)c3nc12 (stereo not drawn),-3%,i,9,0%,-6
NNc1nc2c(-c3cccc(C(F)(F)F)c3)nnn2c2ccccc12,6%,319%,0,25µM*,-3
CS(=O)(=O)N1CCc2cc(C(=O)Nc3ccc(Br)cc3)ccc21,-6%,-10%,88*,0%,-7
COc1ccc(Br)cc1[C@H]1[C@H]2C=CC[C@@H](C)[C@@H]2C(=O)N1Cc1ccccc1,-1%,-9%,?,40µM*,-4
CCOC(=O)[C@H]1[C@H]2COc3ccc(Cl)cc3[C@@H]2N2C(=O)c3ccc(F)cc3NC(=O)[C@@]12C,-7%,2%,83*,4%,30
Cc1cc2c(c(=O)o1)C1O[C@](c3ccsc3)(Cc3ccccc31)O2,.,.,i,2%[11.5 µM],i
CCS(=O)(=O)c1cccc(C(=O)N2CCN(c3nc4c(C)ccc(Cl)c4s3)CC2)c1,.,.,13,.,7
CCN(CC)c1ccc(NC(=O)c2cnccn2)cc1S(=O)(=O)Nc1ccc(OC)cc1,-3%,-7%,85*,3%,20
N#Cc1ccc(S(=O)(=O)N2CCCN(c3ccc(C(F)(F)F)cn3)CC2)cc1,1%,0%,81*,-4%,-25
CC1=NN(C(C#N)c2ccc([N+](=O)[O-])cc2)C(C)(C)C1 (stereo not drawn),2%,-2%,3,3.5µM*,-8
Cc1ccc(/C=N/NC(=O)c2ccc(-n3cnnn3)cc2)cc1,-1%,5%,80*,-11%,-10
Cc1nc(N2N=C(c3ccc(Cl)cc3)CC2c2ccco2)sc1C(=O)N(C)C (stereo not drawn),0%,i,1,32µM*,21
COc1cccc(NS(=O)(=O)c2ccc(Br)s2)c1,-2%,-1%,89*,11%,3
COc1ccc2nc3c(cc2c1)c(NC(=O)CC(C)C)nn3CC(C)C,-2%,485%,?,34%,-14
CCn1nc(C)c(/C=N/NC(=O)Cn2nnnc2N)c1C,-2%,-4%,-2,-11%,14
Cc1cccc(CNC(=O)Cc2csc3ccccc23)c1,.,.,2,.,-16
Cc1cccn2c(=O)c3cc(C(=O)NCC4CCCO4)c(=N)n(C4CCCCC4)c3nc12 (stereo not drawn),-10%,i,91*,-7%,-33
COc1ccccc1C(=O)NC(=O)Nc1cccc(Cl)c1,-9%,-1%,1,3.5µM*,-4
CCOC(=O)[C@H]1[C@H]2COc3ccc(OC)cc3[C@@H]2N2C(=O)c3cc(OC)c(OC)cc3NC(=O)[C@@]12C,0%,11%,-1,8%,7
CC1(C)Cc2c(c(N3CCOCC3)nc3sc(C(N)=O)c(N)c23)CO1,-1%,i,1,22µM*,17
O=C(O)c1cnn2c(C(F)(F)F)cc(-c3ccco3)nc12,-7%,14%,-1,-4%,1
